Screens (PubChem)
Only some compounds are listed: those with a hit (about 7.4% of all), similar ones and a draw of the others.
NPC1 prom act – NPC1 promoter activation. Huh7 NPC1 promoter luciferase reporter, 24 h. Potency, µM (series often up to 9.22 µM), without a hit: at the highest dose activation, hits mostly activators. 320,000 compounds, 2.4% hits; also: % of control where 0% means no effect; nearly all actives have a fitted effect of over 60% in size
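NPC1 promoter–luciferase Huh7 cells; 24 h compound; luminescence.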
FLuc modulator – counter-screen for miR-21 project: firefly luciferase inhibitors or activators. Potency, µM (top dose mostly 57.5 µM), for the others: at the top dose activity change, negative = inhibition, most hits filed as inhibitors. AID 588342. purified FLuc, Km substrates, luminescence inhibition. P08659. 360,000 compounds, 6.9% hits;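 also: plate controls were vehicle for no effect and reference inhibitor for full effect; nearly all actives have a fitted effect of over 55% in size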
Target sequence (P08659 whole entry, looked up): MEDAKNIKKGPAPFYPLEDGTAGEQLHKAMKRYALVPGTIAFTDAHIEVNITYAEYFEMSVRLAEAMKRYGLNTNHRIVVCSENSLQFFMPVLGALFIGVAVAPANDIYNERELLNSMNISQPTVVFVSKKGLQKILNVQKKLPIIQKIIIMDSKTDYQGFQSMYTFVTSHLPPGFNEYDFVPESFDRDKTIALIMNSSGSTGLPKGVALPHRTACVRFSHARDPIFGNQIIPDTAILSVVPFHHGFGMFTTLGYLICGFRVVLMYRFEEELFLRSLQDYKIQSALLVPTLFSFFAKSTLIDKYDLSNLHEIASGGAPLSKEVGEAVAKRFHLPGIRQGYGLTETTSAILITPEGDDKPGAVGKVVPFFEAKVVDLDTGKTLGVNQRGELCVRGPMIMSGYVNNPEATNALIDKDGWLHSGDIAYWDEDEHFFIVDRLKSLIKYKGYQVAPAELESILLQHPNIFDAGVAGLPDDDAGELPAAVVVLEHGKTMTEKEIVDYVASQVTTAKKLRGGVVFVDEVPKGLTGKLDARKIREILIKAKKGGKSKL
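Purified P. pyralis luciferase, 10 nM final, with Km-level 10 uM D-luciferin and 10 uM ATP in 50 mM Tris acetate pH 7.5, 10 mM Mg acetate, 0.01% Tween-20, 0.05% BSA; 6-point qHTS titration about 60 µM downward; luminescence read.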
p53 reactivator – restores transcriptional activity of mutant p53; Potency, µM (series often up to 92.2 µM), for the others: at the top dose activity change, positive = activation, actives largely listed as activators; 320,000 compounds, 0.063% hits; H1299 p53-A138V BP100-luciferase reporter, luminescence, 24 h; also: % of control where 0% means no effect; nearly all actives have a fitted effect of over 45% in size
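p53-null H1299 cells stably carrying temperature-sensitive p53-A138V and a BP100-luciferase reporter were pinned with compounds (4-point, 1:5 series) and held 24 hrs at 37 deg C. Luminescence was read 10 min after detection reagent.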
Rab9 prom act – activators of Rab9 promoter; Huh7 Rab9 promoter-luciferase reporter, luminescence, 24 h; Potency, µM (series often up to 9.22 µM), for the others: at the highest dose activation, negative = inhibition, most hits filed as activators; 320,000 compounds, 2.8% hits; also: % of control where 0% means no effect; nearly all actives have a fitted effect of over 60% in size
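Cell-based reporter: Huh7 stable for Rab9 promoter-driven luciferase, plated in reduced-serum medium with 10% FBS at 1500 cells/well, compound-treated 24 h at 37 °C, luminescence read after 10 min reagent.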
ELG1 genotox – genotoxicity induction in ELG1-luciferase HEK293T cells | Potency, µM (highest dose often 46 µM), without a hit: top-dose activity change, positive = activation, usual class: activators | 330,000 compounds, 1.3% hits | HEK293T ELG1-luciferase reporter, luminescence, 16 h; also: % of control where 0% means no effect; nearly all actives have a fitted effect of over 60% in size
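After overnight (16 hr) compound treatment at 37 °C, ELG1-luciferase HEK293T cells were lysed with ONE-Glo; luminescence quantified 30 min later at room temperature.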
SMN2 splice enh – enhancers of SMN2 splice variant expression; Potency, µM (highest dose often 46.1 µM), for inactives: top-dose activity change, positive = activation, usual class: activators; 210,000 compounds, 2.8% hits; AID 1458; HEK293 SMN2-luciferase splicing reporter, luminescence, 30-36 h; also: % of control where 0% means no effect; nearly all actives have a fitted effect of over 55% in size
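qHTS luciferase splicing reporter: luminescence rises when SMN2 exon 7 is included in transfected HEK293 cells. Compound exposure lasted 30-36 h at 37C, with 4.5 mM final sodium butyrate as control, followed by a ONE-Glo read.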
Starred values were filed as active, the others as inactive; ? = inconclusive; nt = not tested or not shown; [ ] = dose if it differs, or a comment. Calls follow the shape of the dose curve; as a rule, active = well fitted curve in the direction sought with a large enough effect; inconclusive = small, poorly fitted or top-dose-only effect, or another doubt; inactive = no such curve, though single readings can be large; an effect the other way counts as inactive or inconclusive. Potency is read from the fitted curve at half-maximal effect.

SMILES	NPC1 prom act	FLuc modulator	p53 reactivator	Rab9 prom act	ELG1 genotox	SMN2 splice enh
O=C(N/N=C/c1ccccn1)c1cccs1	5.5%	19µM*	?	7.3%	?	-44.9%
Cn1c(C(=O)NCc2ccccc2)cc2oc3ccccc3c21	17.1%	13.5µM*	13.8%	?	7.0%	31.6µM*
COc1cccc(/C=N\NC(=O)c2ccc(C)nc2)c1	22.7%	19µM*	nt	13.1%	11.5%	nt
O=C1/C(=C/c2cccnc2)CCC/C1=C\c1cccnc1	-6.0%	-22.3%	-15.5%	-44.2%	-12.9%	-99.6%
O=C(O)CCSC1=NCCN1	nt	nt	nt	nt	nt	-4.7%[9.22 µM]
O=C(/C=C/c1cn(-c2ccccc2)nc1-c1cccnc1)c1ccco1	-5.3%	9.53µM*	-8.2%	-7.9%	-13.9%	-37.0%
COc1ccc(/C=N/n2cnnc2SCc2ccc(OC)cc2)cc1	3.5%	13.5µM*	-20.5%	-2.1%	0.6%	-5.4%
CCc1nonc1NC(=O)c1oc2ccc(Br)cc2c1C	21.4%	-0.2%	2.6%	23.8%	10.1%	-0.8%
O=C(NNC1=NS(=O)(=O)c2ccccc21)c1ccccc1Cl	3.7%	16.9µM*	4.4%	-9.3%	5.8%	nt
CC(C)C1N=C2c3ccccc3N=C(SCC(=O)NCc3ccccc3Cl)N2C1=O (stereo not given)	nt	-3.5%	nt	nt	nt	nt
CC1=Nc2cc(C(=O)NCc3ccccc3Cl)ccc2Sc2c(C)ccc(C)c21	nt	-4.3%	nt	nt	nt	-25.4%
O=C(NC1CCN(C(=S)Nc2ccccc2)CC1)C1CCCCC1	-1.6%	1.8%	2.1%	8.6%	-7.9%	nt
O=c1oc(-c2cccs2)nc2sc3c(c12)CCCC3	15.4%	2.39µM*	7.7%	4.4%	1.4%	?
O=C(Nc1nc2ccccc2s1)c1cnccn1	1.12µM*	2.13µM*	27.3%	0.316µM*	0.461µM*	6.31µM*
COc1ccc(CN2CCN(C(=O)c3c(-c4ccccc4)noc3C)CC2)cc1F	-2.1%	-2.1%	-4.4%	-0.4%	-1.2%	nt
CON	nt	nt	nt	nt	nt	12.2%
COc1ccccc1C(=O)Nc1ccc2nc(SCC(=O)N(C)c3ccccc3)sc2c1	nt	-18.2%	nt	nt	nt	nt
c1ccc(-n2ncc3c(NC4CCCCCC4)ncnc32)cc1	1.78µM*	2.69µM*	?	1.78µM*	?	nt
CC(C)(C)c1ccc(C(=O)NCc2nnc(SCC(=O)NCc3ccco3)o2)cc1	3.2%	19µM*	-13.9%	2.1%	7.1%	nt
CN(C)S(=O)(=O)Oc1cccc(C(=O)Nc2ccc([N+](=O)[O-])cc2)c1	15.3%	13.5µM*	19.3%	?	-13.9%	-25.4%
C1=C(CCNc2ncnc3c2[nH]c2ccccc23)CCCC1	-28.3%	19µM*	2.1%	-33.4%	5.8%	-42.9%
COc1cc(C(=O)Nc2nc3ccc(S(C)(=O)=O)cc3s2)cc(OC)c1C	-0.2%	-9.8%	5.9%	0.8%	-1.9%	nt
Cc1cccc(/C=C/C(=O)c2ccc(NC3=NCCCS3)cc2)c1	8.1%	13.5µM*	3.6%	18.2%	?	-19.7%
CCCn1c(-c2ccc(F)cc2)nc2c(NCCN3CCCCC3)nc(C)nc21	nt	nt	nt	nt	nt	-4.7%
Cn1ncc2cc(NC(=S)NC(=O)c3ccccc3)ccc21	2µM*	12µM*	12.2%	2µM*	9.0%	20.2%
SMILES	NPC1 prom act	FLuc modulator	p53 reactivator	Rab9 prom act	ELG1 genotox	SMN2 splice enh
CC(C)N(Cc1nccn1C)C(=O)CC1C(=O)NCCN1Cc1ccc(F)c(F)c1 (stereo not given)	8.4%	3.5%	15.9%	1.2%	3.6%	nt
O=C1CC(c2ccccc2)CC(O)=C1C=Nc1ccccc1 (stereo not given)	-3.9%	16.9µM*	4.5%	1.3%	-0.1%	-3.7%
Cc1cc(C(=O)Nc2cccnc2)no1	-0.3%	-2.0%	18.5%	-1.0%	3.6%	3.8%
CCn1c2ccccc2c2cc(CN3CCN(Cc4ccc(Br)cc4)CC3)ccc21	nt	-6.2%	nt	nt	nt	-15.0%
COCCNC(=O)c1cc(-c2cccc(OC)c2)on1	3.55µM*	12µM*	13.8%	3.16µM*	?	11.2µM*
O=C(Cc1coc2cc(O)ccc12)NNC(=O)c1cccs1	nt	nt	23.2%	nt	1.3%	nt
N#C/C(=N\Nc1ccccc1)C(=N)N1CCCCC1	2µM*	5.36µM*	?	?	6.51µM*	11.2µM*
c1ccc(-c2cc3cc4c(cc3cn2)OCO4)cc1	nt	nt	8.91µM*	nt	?	nt
Oc1csc(Cc2nc(-c3ccccc3F)cs2)n1	?	-18.4%	-0.8%	5.01µM*	-4.0%	?
Cc1ccc(NC(=O)c2ccco2)cc1C	2.82µM*	9.53µM*	?	3.98µM*	?	15.8µM*
Cc1ccccc1N(C)S(=O)(=O)c1nnc(NC(=O)c2ccccc2F)s1	-3.9%	6.01µM*	22.4%	0.5%	-3.7%	nt
Nc1ccc(N)c([N+](=O)[O-])c1	nt	nt	nt	nt	nt	9.8%
N/C(CS(=O)(=O)c1ccccn1)=N\OC(=O)c1ccccc1Cl	2µM*	?	?	2.24µM*	?	nt
CCOC(=O)Cc1csc(NC(=O)c2csc3c2CCCC3)n1	-2.0%	4.78µM*	13.8%	-6.1%	-4.7%	-35.5%
CNc1nc(Cl)c(SC)c(NCc2ccc(F)cc2)n1	-3.2%	0.5%	-1.0%	9.6%	-0.2%	nt
CCN(CC)C(=O)Cn1c(=O)cc(C)c2c(C)nn(C)c21	nt	-2.6%	nt	nt	nt	nt
O=S(=O)(Nc1cccc(-c2ccc(N3CCCCC3)nn2)c1)c1ccc(F)cc1F	nt	1.9µM*	nt	nt	nt	nt
Cc1cccc(NC(=O)c2cc(-c3cc(C)ccc3O)n[nH]2)c1	1.12µM*	3.01µM*	11.6%	?	?	nt
CC(=O)Nc1ccc(-c2cc(NC(C)=O)n(-c3ccccc3)n2)cc1	-4.1%	-18.3%	-7.5%	-2.5%	-0.6%	nt
CNC(=S)Nc1cccc(C(=O)O)c1	0.0%	-5.7%	8.2%	-2.0%	-1.8%	8.9%
COCCCN=C1NN=C(c2cc(C)n(-c3ccccc3F)c2C)CS1	?	2.39µM*	24.1%	0.316µM*	-8.9%	15.8%
COC(=O)C(C)Sc1ncnc2c1nnn2-c1ccc(F)cc1 (stereo not given)	?	8.49µM*	?	29.4%	?	-2.2%
COc1cc2c(=O)n(CCc3ccccc3)c(=O)n(CC(=O)Nc3ccccc3)c2cc1OC	nt	-3.0%	nt	nt	nt	8.6%
